About 83,000 compounds went through this panel and 20% of them were active in at least one assay; those are over-represented in the sample as a whole.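 Note: values are percent growth. 100 is the growth of untreated cells, values between 100 and 0 indicate rising inhibition; between -100 and 0 indicates cell death.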 A number with no mark means an inactive call. Activity calls are given as the source filed them. Rule for the calls: active = growth percent below 10; inactive = the rest.

Common to all, as to test: NCI-60 one-dose screen, 48 h (100 = growth as untreated, 0 = no growth, -100 = all killed)
One experiment has as its system HT29 colon. Particulars: 10 µM unless noted.
A further experiment deals with SNB-75 CNS. The settings on record: 10 µM unless noted.
The subject of another experiment is SNB-19 CNS. The settings on record: 10 µM unless noted.
The next experiment concerns U251 CNS. Particulars: 10 µM unless noted.
The subject of another experiment is PC-3 prostate. The settings on record: 10 µM unless noted.
In the next experiment the test system is SK-MEL-5 melanoma. The settings on record: 10 µM unless noted.
The next experiment deals with UACC-62 melanoma. Particulars: 10 µM unless noted.
A further experiment has as its system LOX IMVI melanoma. Particulars: 10 µM unless noted.
The subject of a further experiment is SK-MEL-28 melanoma. The settings on record: 10 µM unless noted.
The subject of another experiment is EKVX NSCLC. The settings on record: 10 µM unless noted.
In a further experiment the test system is SN12C renal. Particulars: 10 µM unless noted.
For another experiment, the system named is UO-31 renal. Particulars: 10 µM unless noted.
For a further experiment, the system named is TK-10 renal. Particulars: 10 µM unless noted.
Another experiment has as its system CAKI-1 renal. The settings on record: 10 µM unless noted.
The test system of another experiment is A498 renal. The settings on record: 10 µM unless noted.
The test system of the next experiment is CCRF-CEM leukemia. Particulars: 10 µM unless noted.
For another experiment, the system named is MOLT-4 leukemia. The settings on record: 10 µM unless noted.
Another experiment concerns ACHN renal. The settings on record: 10 µM unless noted.
In the next experiment the test system is SK-MEL-2 melanoma. Particulars: 10 µM.

In the case of `C/C(=C(/c1ccc(Cl)cc1)c1ccc(OCCN2CCCCCC2)cc1)c1ccccc1`, the growth in the experiment on HT29 colon was 8.45% (active); in the experiment with SNB-75 CNS it was 88.4%; with SNB-19 CNS it was 88.4%; with U251 CNS, 73.1%; with PC-3 prostate, 69.3%; in the experiment with SK-MEL-5 melanoma, 69.5%. In addition, the growth in the experiment on UACC-62 melanoma is 90%; in the experiment with LOX IMVI melanoma it was 62.6%; with SK-MEL-28 melanoma, 88%; in the experiment with EKVX NSCLC it was 70.2%; in the experiment on SN12C renal, 87.6%; with UO-31 renal, 70.9%. The growth was 101% in the experiment on TK-10 renal; 96.9% in the experiment with CAKI-1 renal; 86% in the experiment with A498 renal; 68.9% in the experiment on CCRF-CEM leukemia; 82% in the experiment with MOLT-4 leukemia.

Consider `CNC(=O)c1c(C)oc2cc(Oc3ncnc4cc(OC)c(OC)cc34)ccc12`, for which the growth with HT29 colon is 98.4%; with SNB-75 CNS it was 58.2%; in the experiment with SNB-19 CNS, 97.5%; in the experiment on U251 CNS, 58.9%; in the experiment with PC-3 prostate it was 84.9%; with SK-MEL-5 melanoma, 121%. In addition, the growth is 104% with UACC-62 melanoma; 96.5% with LOX IMVI melanoma; 119% in the experiment on SK-MEL-28 melanoma; 113% in the experiment with EKVX NSCLC; 107% in the experiment on SN12C renal; 66% in the experiment on UO-31 renal. Further, the growth with TK-10 renal is 98.9%; in the experiment on ACHN renal, 104%; with CAKI-1 renal, 82.2%; with A498 renal it was 19.5%; in the experiment on CCRF-CEM leukemia, 86.2%; with MOLT-4 leukemia, 85.6%.

On to `COc1ccc(S(=O)(=O)N(C(C)=O)c2ccccc2/C=C/c2cc[n+]([O-])cc2)cc1`, for which the growth is 1.49% (active) in the experiment on HT29 colon; 4.75% (active) in the experiment with SNB-75 CNS; 25.4% in the experiment with SNB-19 CNS; 9.19% (active) in the experiment with U251 CNS; 17.9% with PC-3 prostate; 7.61% (active) with SK-MEL-5 melanoma. Besides, the growth was 37.1% in the experiment with UACC-62 melanoma; 18% in the experiment with LOX IMVI melanoma; 45.4% in the experiment with SK-MEL-28 melanoma; 31.8% with EKVX NSCLC; 32.4% in the experiment on SN12C renal; 50% in the experiment on UO-31 renal. Also, the growth in the experiment with TK-10 renal is 49.2%; in the experiment with ACHN renal it was 42.5%; with CAKI-1 renal it was 32.7%; in the experiment on A498 renal, 1.32% (active); with CCRF-CEM leukemia, 16.4%; with MOLT-4 leukemia, 22.5%.

For `COc1cc2cc(NCc3ccc(F)cc3)nc(C)c2cc1OC`, the growth in the experiment with HT29 colon was 11.9%; with SNB-75 CNS, 101%; in the experiment on SNB-19 CNS it was 43.8%; in the experiment with U251 CNS, 29.7%; in the experiment with PC-3 prostate, 48.2%; with SK-MEL-5 melanoma it was 38.3%. Moreover, the growth is 27.8% in the experiment on UACC-62 melanoma; 6.57% (active) with LOX IMVI melanoma; 35.4% in the experiment with SK-MEL-28 melanoma; 78.7% in the experiment on EKVX NSCLC; 51% with SN12C renal; 49.6% in the experiment on UO-31 renal. Moreover, the growth in the experiment on TK-10 renal was 46.7%; in the experiment on ACHN renal, 60.4%; with A498 renal, 27.4%; in the experiment on CCRF-CEM leukemia, 41.9%; in the experiment with MOLT-4 leukemia, 35.2%.

`CC[C@@H]1C(=O)N(C)c2cnc(Nc3ccc(C(=O)NC4CCC(N5CCN(CC6CC6)CC5)CC4)cc3OC)nc2N1C(C)C` (some centres not stated): the growth was -8.67% (active) with SNB-75 CNS; 25.9% in the experiment with SNB-19 CNS; -16.3% (active) in the experiment with U251 CNS; 9.7% (active) in the experiment with PC-3 prostate; -96.5% (active) in the experiment on SK-MEL-5 melanoma; -47.3% (active) in the experiment on UACC-62 melanoma. For the same compound, the growth in the experiment on LOX IMVI melanoma is -72.1% (active); with SK-MEL-28 melanoma, -72.3% (active); in the experiment on EKVX NSCLC, 21.2%; in the experiment on SN12C renal it was 7.06% (active); in the experiment with UO-31 renal, -52.3% (active); in the experiment with TK-10 renal, 19.9%. Besides, the growth in the experiment on ACHN renal is -3.77% (active); in the experiment with CAKI-1 renal, 10.6%; with A498 renal, -51.8% (active); in the experiment on CCRF-CEM leukemia, 0.0303% (active); in the experiment on MOLT-4 leukemia it was -19.6% (active).

As for `Cc1cc(Nc2ncc(Cl)c(Nc3ccccc3S(=O)(=O)C(C)C)n2)c(OC(C)C)cc1C1CCNCC1`, the growth in the experiment on HT29 colon was -88.1% (active); with SNB-75 CNS, -98.1% (active); with SNB-19 CNS, -94.9% (active); with U251 CNS, -100% (active); in the experiment on PC-3 prostate, -92.2% (active); in the experiment on SK-MEL-5 melanoma, -98.9% (active). The growth in the experiment with UACC-62 melanoma is -95.1% (active); in the experiment with LOX IMVI melanoma, -90.7% (active); in the experiment with SK-MEL-28 melanoma, -99.3% (active); in the experiment on EKVX NSCLC it was -87.6% (active); with SN12C renal it was -87.2% (active); in the experiment on TK-10 renal, -96.1% (active). Moreover, the growth with ACHN renal is -100% (active); with CAKI-1 renal it was -99.5% (active); in the experiment with A498 renal it was 40.2%; in the experiment with CCRF-CEM leukemia, -47.5% (active); in the experiment on MOLT-4 leukemia, -59.9% (active).

For `CC1(O)CCC(Nc2cc(-c3ccc(C(F)(F)F)cc3)c(C#N)c3nc4ccccc4n23)CC1` (configuration not stated), the growth is 60.7% in the experiment with HT29 colon; 41.4% with SNB-75 CNS; 70.3% in the experiment with SNB-19 CNS; 67.9% with U251 CNS; 35.5% in the experiment on PC-3 prostate; 5.75% (active) in the experiment on SK-MEL-5 melanoma. Besides, the growth is 77.1% with UACC-62 melanoma; 55% with LOX IMVI melanoma; 89.3% in the experiment with SK-MEL-28 melanoma; 73.4% with SK-MEL-2 melanoma; 54.1% in the experiment on EKVX NSCLC; 63.9% in the experiment on SN12C renal. Moreover, the growth in the experiment with UO-31 renal was 47.1%; with TK-10 renal, 71.4%; in the experiment on ACHN renal it was 59.8%; with CAKI-1 renal it was 54.6%; in the experiment on A498 renal it was 46.8%; in the experiment with CCRF-CEM leukemia, 64.9%. In the experiment on MOLT-4 leukemia, the growth is 27.5%.

With `COc1cnc2c(c1)C(=O)c1c-2n(CCCN2CCC(O)CC2)c(=O)c2cc(Cl)ccc12`, the growth in the experiment on HT29 colon is -54.6% (active); in the experiment with SNB-75 CNS, 49.1%; in the experiment on SNB-19 CNS, 34.2%; with U251 CNS, -76.7% (active); in the experiment on PC-3 prostate, 41.9%; with SK-MEL-5 melanoma, 50.7%. Further, the growth in the experiment on UACC-62 melanoma was 24.5%; in the experiment with LOX IMVI melanoma, -86.3% (active); in the experiment on SK-MEL-28 melanoma, 102%; with SK-MEL-2 melanoma, 107%; in the experiment on EKVX NSCLC, 67.7%; with SN12C renal, 30.5%. Besides, the growth in the experiment on UO-31 renal is 15%; in the experiment with TK-10 renal it was 82.8%; with ACHN renal, 8.76% (active); with CAKI-1 renal, 20.1%; in the experiment on A498 renal, -3% (active); in the experiment on CCRF-CEM leukemia, 0.479% (active). For the same compound, in the experiment on MOLT-4 leukemia, the growth is -7.04% (active).

(Values after PubChem BioAssay (NCI).)
